# Compounds with a hit are over-represented: about 3.8% of the library has one in this group of screens.
# B2AR ag: human beta-2 adrenergic receptor agonism by FAP; AID 504454; 340,000 tested, 0.43% active; response, % (concentration not given with the values); Am2.2-beta2AR cells, FAP receptor internalization, flow cytometry; P07550;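 active means response above a set limit, near 3 SD of response in nonfluorescent compounds, cut at about 42% in these data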
# Target sequence (P07550 whole entry, looked up): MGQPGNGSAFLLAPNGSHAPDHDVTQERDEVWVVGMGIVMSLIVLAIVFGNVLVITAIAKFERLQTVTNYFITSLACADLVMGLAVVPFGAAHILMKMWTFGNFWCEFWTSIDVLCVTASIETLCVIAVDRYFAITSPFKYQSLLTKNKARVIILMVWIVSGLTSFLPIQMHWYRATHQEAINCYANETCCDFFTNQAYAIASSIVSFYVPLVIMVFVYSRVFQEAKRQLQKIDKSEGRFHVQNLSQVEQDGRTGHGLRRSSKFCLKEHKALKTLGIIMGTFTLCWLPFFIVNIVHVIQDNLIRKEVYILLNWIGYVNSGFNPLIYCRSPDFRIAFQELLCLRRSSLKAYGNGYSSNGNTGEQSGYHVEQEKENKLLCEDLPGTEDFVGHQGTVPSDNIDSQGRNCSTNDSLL
# PfHsp90 set2: growth inhibition of yeast expressing Plasmodium Hsp90 | S. cerevisiae expressing PfHsp90, BacTiter-Glo ATP, 48 h; yeast lacking PDR1 and PDR3 efflux regulators | inhibition, % at 9.4 µM | 310,000 tested, 0.32% active | AID 504621;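 active means every replicate shows inhibition above about 80%, whatever the replicate mean, limit read from the data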;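 further: 0% = DMSO neutral controls and 100% = 20 µM radicicol positive controls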
# tim10-1 inh: inhibits growth of tim10-1 mutant yeast; S. cerevisiae tim10-1 ts strain growth, BacTiter-Glo, 24 h; inhibition, % at 20 µM; 330,000 tested, 2.2% active; AID 463190;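 active means inhibition of at least 40%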;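 further: mutant grown at 25 °C; 0% = DMSO wells with yeast and 100% = wells holding no yeast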
# tim23-1 inh: inhibits growth of tim23-1 mutant yeast. S. cerevisiae tim23-1 growth, BacTiter-Glo luminescence, 24 h. inhibition, % at 20 µM. 330,000 tested, 1.3% active;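 active means growth inhibition of the mutant yeast at or above 50%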;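 further: temperature-sensitive mutant grown at 25 °C; plate controls were DMSO-treated mutant yeast for no effect and medium wells lacking yeast for full effect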
# TIM10 inh: TIM10 yeast growth inhibition; inhibition, % at 10 µM; S. cerevisiae TIM10 strain growth, BacTiter-Glo luminescence, 24 h; 330,000 tested, 1.4% active;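 active means inhibition of 40% or more at the single tested concentration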;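 further: wild-type TIM10 isogenic control strain grown at permissive 25 °C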
# An asterisk follows results filed as active; . = no result given.
SMILES,B2AR ag,PfHsp90 set2,tim10-1 inh,tim23-1 inh,TIM10 inh
O=C(Nc1ccc(Oc2ccc(NC(=O)c3ccco3)c(NC(=O)c3ccco3)c2)cc1)c1ccco1,-9,.,26,41,39
COc1ccc(CCn2c(C)cc3c(c2=O)C(c2ccc4c(c2)OCO4)C(C#N)=C(N)O3)cc1OC (stereo not given),-1,-14,-6,7,11
Cc1cc(C)c(C)c(OC(=O)c2sc(Cl)nc2C)c1,92*,10,15,15,1
NC(=O)CSc1nnc(-c2ccccn2)n1Cc1ccco1,-8,1,9,0,5
CC(C)(C)c1ccc(NC(=O)COC(=O)c2ccc([N+](=O)[O-])s2)cc1,3,109*,.,.,.
CCC(=O)N1CCc2cc(S(=O)(=O)N3CCN(c4cc(Cl)ccc4C)CC3)ccc21,1,-7,5,-6,-3
O=C(Cn1ccc(NC(=O)OCc2ccccc2)nc1=O)NCc1nc2ccccc2[nH]1,2,24,-1,7,-7
O=C(/C=C/c1ccc(OC2CSC2)cc1)c1ccc(Cl)cc1,-4,-18,36,26,14
O=C1OC(c2ccccc2)(c2ccc3cc(O)ccc3c2)c2ccccc21 (stereo not given),28,113*,.,.,.
O=C(c1ccc2c(=O)n3c(nc2c1)CCC3)N1CCN(S(=O)(=O)c2ccccc2Br)CC1,-9,1,.,.,.
C/C(=N\NC(=S)Nc1cc(S(=O)(=O)N2CCOCC2)ccc1Cl)c1ccc(N2CCOCC2)cc1,7,8,9,3,23
CN(NC(=O)c1ccc(Cl)cc1)c1ncc(C(F)(F)F)cc1Cl,-6,-13,8,18,9
Cc1ccc(C)c(-c2nc3ccc(N)cc3[nH]2)c1,-3,71,-7,0,21
O=C(N/N=C/c1ccc[nH]1)c1cc2ccccc2cc1O,46*,23,6,7,-2
CC(=O)Oc1oc(-c2ccccc2)nc1/C=N/c1ccccn1,64*,19,29,43,26
COCCN(C(=O)COC(=O)c1ccccc1NCc1ccco1)c1c(N)n(Cc2ccccc2)c(=O)[nH]c1=O,3,32,7,-11,2
CCCCCCc1cc2cc(S(=O)(=O)c3ccc(C)cc3)c(=O)oc2cc1O,1,7,14,7,-12
S=C(NCC1CCCO1)N1CCN(c2ccccc2)CC1 (stereo not given),-7,-9,2,2,1
COc1ccc(NC(=O)c2sc3ncnc(N4CCN(c5ccccn5)CC4)c3c2C)cc1Cl,22,103*,16,11,-40
Oc1ccc(Cl)cc1Sc1cc(Cl)ccc1O,20,102*,.,.,.
CC1(C(=O)NC(=S)N(CCC#N)c2ccccc2)CC1(Cl)Cl (stereo not given),2,.,13,-1,3
O=C1C=CC(=O)c2c(O)c(N3CCN(CCOCCO)CC3)c(Br)c(O)c21,66*,-17,.,.,.
O=C(C[C@H]1C[C@H](C(=O)N2CCCCC2)[C@@]2(CCc3ccccc3)c3[nH]c4cc(-c5ccco5)ccc4c3CCN2C1=O)NCCN1CCOCC1,42*,4,27,44,9
COC(=O)N/N=C/c1ccc(-c2cccc(Cl)c2)o1,-8,16,-32,20,7
O=C(/C=C/c1ccccc1)CCN1CCOCC1,19,107*,.,.,.
COc1ccc([C@@]2(C(C)C)ON(c3ccccc3C(F)(F)F)C2=O)cc1,12,-8,-43,20,6
COc1ccc(C(=O)O/N=C2\C(=O)N(C)c3ccccc32)cc1,6,105*,-348,-344,-139
O=C(NC(=S)Nc1ccc(Cl)cc1)c1ccccc1,-6,-2,24,44,31
O=C(/C(=C/O)N=Nc1cccc(C(F)(F)F)c1)c1ccccc1,22,108*,24,29,28

# Screens from PubChem.
